Consider 7 compounds from PubChem BioAssay (Tox21).

The structures appear in SMILES notation. Values without a mark were called inactive. Results filed as inconclusive are left out. The source made the active and inactive calls. Unless noted, calls follow the shape of the dose curve; as a rule, active = well fitted curve in the direction sought with a large enough effect in the repeat runs; inconclusive = weak or mixed curves; inactive = no such curve, though single readings can be large; an effect the other way counts as inactive or inconclusive.

Experiment [1] is described as follows: Human pregnane X receptor (PXR) small molecule agonists, qHTS cell viability counter screen (AID 1346977). Also: nearly all actives have a fitted effect of over 50% in size. The method in brief:
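Tox21 qHTS format; PXR-Luc HepG2, 2,000/well, charcoal-stripped FBS 5%. Cpd exposure 24hr. Read: CellTiter-Fluor fluorescence, multiplexed with luciferase.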
A general note: Quantitative high-throughput screening tests each substance at several concentrations.

Experiment [2] can be described thus: Caspase-3/7 induction in HepG2 cells by small molecules, qHTS assay (AID 1346978). Also: nearly all actives have a fitted effect of over 15% in size. A digest of the protocol:
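Wild-type HepG2 cells, 2,000/well, settled 5 hr at 37 C and 5% CO2, then compound-treated for 17 hr; caspase-3/7 activity read by luminescent Caspase-Glo 3/7 after 30 min at room temperature.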

Experiment [3] is described as follows: Caspase-3/7 induction in CHO-K1 cells by small molecules, qHTS cell viability counter screen (AID 1346979). Also: nearly all actives have a fitted effect of over 35% in size. A digest of the protocol: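 CellTiter-Fluor viability check, qHTS format: wild-type CHO-K1, 16hr compound treatment, 1hr reagent incubation, fluorescence read.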
A short description of experiment [4]: Caspase-3/7 induction in CHO-K1 cells by small molecules, qHTS assay (AID 1346980). Also: nearly all actives have a fitted effect of over 15% in size. A digest of the protocol: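 Wild-type CHO-K1 cells exposed to compounds for 17hr at 37 C, 5% CO2. Caspase-3/7 activity then measured by Caspase-Glo 3/7 luminescence after 30min at room temperature.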
Experiment [5] addresses Nuclear receptor subfamily 1 group I member 2 (Homo sapiens) (UniProt O75469). Nature of the experiment: Human pregnane X receptor (PXR) small molecule agonists, qHTS assay (AID 1346982). Also: nearly all actives have a fitted effect of over 35% in size. The method in brief:
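Luminescence (ONE-Glo, 30 min RT) after 24 hr compound exposure of PXR-Luc HepG2 cells; cells rested 5 hr post-plating in 5% charcoal-stripped FBS medium.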

Experiment [6] concerns the target Acetylcholinesterase (Homo sapiens) (UniProt P22303). Nature of the experiment: Acetylcholinesterase (AChE) small molecule antagonists: colormetric cell-based qHTS assay (AID 1347395; calls by dose curve; also: nearly all actives have a fitted effect of over 30% in size). The method in brief:
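AChE inhibition read colorimetrically via DTNB–thiocholine in SH-SY5Y cells. Compound 30 min, substrate 90 min, both 37 C.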

Experiment [7] has the same target. The experiment is described as follows: Acetylcholinesterase (AChE) small molecule antagonists: enzyme-based qHTS assay (AID 1347397; calls by dose curve; also: nearly all actives have a fitted effect of over 55% in size). The note with it: Potency: AChE enzyme activity inhibition; outcome: AChE enzyme activity inhibition. The method in brief: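 Enzyme inhibition was scored from DTNB-detected thiocholine formed by recombinant human AChE acting on acetylthiocholine. The 30 min compound preincubation and 10 min substrate reaction were both run at room temperature, with DMSO as vehicle control.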

Experiment [8] shares this target. Nature of the experiment: Acetylcholinesterase (AChE) small molecule antagonists: enzyme-based qHTS assay with human liver microsomes (AID 1347399; calls by dose curve; also: nearly all actives have a fitted effect of over 60% in size). The note with it: Potency: qHTS inhibition; outcome: qHTS inhibition. A digest of the protocol: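 Recombinant human AChE (50 mU/mL in the enzyme mix) and human liver microsomes (0.25 mg/mL final) were preincubated with compound and NADPH (0.25 mg/mL final) for 30 min at 37 C. Acetylthiocholine/DTNB was then added; thiocholine was read colorimetrically after 10 min at room temperature.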

Experiment [9] addresses Cytochrome P450 2C19 (Homo sapiens) (UniProt P33261). Nature of the experiment: Cytochrome P450 Family 2 Subfamily C Member 19 (CYP2C19) small molecule antagonists: luciferase reporter qHTS assay (AID 1671197). Also: nearly all actives have a fitted effect of over 65% in size. Also: potency is read from the fitted curve at half-maximal effect. The method in brief: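 Luminescent readout of CYP2C19 activity: luciferin product detected 20 min after adding detection reagent. Before that, compound and enzyme-substrate mix preincubated 10 min at room temperature; NADPH-regenerating system started a 1 h, 37C reaction. Ketoconazole as positive control.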
For orientation: Reporter assays use an easily measured gene product as a stand-in for the process of interest.

Experiment [10] addresses Cytochrome P450 1A2 (Homo sapiens) (UniProt P05177). Nature of the experiment: Cytochrome P450 Family 1 Subfamily A Member 2 (CYP1A2) small molecule antagonists: luciferase reporter qHTS assay (AID 1671199). Also: nearly all actives have a fitted effect of over 50% in size. Also: potency is read from the fitted curve at half-maximal effect. The method in brief:
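Signal from luciferin formed by CYP1A2 from a proluciferin substrate is read as luminescence, expressed in relative luminescence units. Compounds sit with enzyme 10 min, NADPH-driven reaction runs 1 h, all at room temperature.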

Experiment [11] has as its target Voltage-gated inwardly rectifying potassium channel KCNH2 (Homo sapiens) (UniProt Q12809). Nature of the experiment: Human Ether-a-go-go-Related Gene (hERG) channel small molecule antagonists: fluorescence cell-based qHTS assay (AID 1671200).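 Also: hERG-expressing U2OS cells given a thallium stimulus after FluxOR II dye loading; series mostly up to about 77 µM; nearly all actives have a fitted effect of over 50% in size.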 A digest of the protocol:
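Kinetic two-minute fluorescence traces, sampled at 1 s, were collected following thallium stimulus of U2OS cells (1000 per well) that had been cultured overnight at 37 C and loaded with FluxOR II.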
(In general: hERG is a cardiac potassium channel; its block is linked to QT prolongation.)

For experiment [12], the target named is Cytochrome P450 3A4 (Homo sapiens) (UniProt P08684). Nature of the experiment: Cytochrome P450 Family 3 Subfamily A Member 4 (CYP3A4) small molecule antagonists: luciferase reporter qHTS assay (AID 1671201). Also: series mostly up to about 120 µM; nearly all actives have a fitted effect of over 50% in size. The method in brief:
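Proluciferin-to-luciferin conversion by CYP3A4, NADPH-regenerated, 1 h RT; luminescence read as RLU. Ketoconazole as control.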

The target in experiment [13] is Nuclear receptor subfamily 1 group I member 2 (Rattus norvegicus) (UniProt Q9R1A7). Nature of the experiment: Rat pregnane X receptor (rPXR) activation by small molecules, qHTS assay (AID 1346983). Also: nearly all actives have a fitted effect of over 20% in size. The note with it: rPXR luciferase reporter cells, One-Glo luminescence, 24 h; stronger effect = higher value. The method in brief:
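Cell-based rPXR activation assay: rPXR cells, 2,000 per well, rested 5hr at 37 C, then exposed to compounds in DMSO for 24 hr at 37 C. Luciferase activity read by One-Glo luminescence after 30 min at room temperature.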

The target in experiment [14] is Nuclear receptor subfamily 1 group I member 2 (Homo sapiens) (UniProt O75469). The experiment is described as follows: CYP3A4 induction through human pregnane X receptor (PXR) by small molecules, qHTS assay (AID 1346984). Also: nearly all actives have a fitted effect of over 40% in size. A digest of the protocol: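 DPX-2 reporter cells; 24h cpd, 37C; Luciferin-IPA 3uM final x3h; One-Glo 30 min RT; lumi read.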
The target is the same in experiment [15]. Nature of the experiment: Human pregnane X receptor (PXR) activation by small molecules, qHTS assay (AID 1346985). Also: nearly all actives have a fitted effect of over 40% in size. A digest of the protocol:
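DPX-2 cells (HepG2 co-transfected with a PXR response element and a CYP3A4-promoter luciferase construct) were seeded at 2,000 per well, rested 5 hr at 37C, then exposed to DMSO-dissolved compounds for 24 hr. Activation was read as luciferase luminescence.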

Experiment [16] has as its target Acetylcholinesterase (Homo sapiens) (UniProt P22303). The experiment is described as follows: Acetylcholinesterase (AChE) small molecule antagonists: fluorescence cell-based qHTS assay (AID 1347398; calls by dose curve; also: nearly all actives have a fitted effect of over 50% in size; also: potency is read from the fitted curve at half-maximal effect). The note with it: Potency: AChE activity; outcome: AChE activity. A digest of the protocol:
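Endogenous acetylcholinesterase of SH-SY5Y neuroblastoma cells is measured in situ. After overnight attachment and 30 min compound exposure, cells receive acetylthiocholine and Thiolite Green; fluorescence is read after 40 min at room temperature.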

In experiment [17] the target is Cytochrome P450 2C9 (Homo sapiens) (UniProt P11712). The experiment is described as follows: Cytochrome P450 Family 2 Subfamily C Member 9 (CYP2C9) small molecule antagonists: luciferase reporter qHTS assay (AID 1671198). Also: nearly all actives have a fitted effect of over 50% in size. Also: potency is read from the fitted curve at half-maximal effect. The method in brief: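 P450-Glo proluciferin substrate with CYP2C9 enzyme; 10 min RT preincubation, then NADPH regeneration 1 h at 37C; luciferin detection reagent 20 min RT, luminescence in relative luminescence units.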

The target of experiment [18] is Cytochrome P450 2D6 (Homo sapiens) (UniProt P10635). The experiment is described as follows: Cytochrome P450 Family 2 Subfamily D Member 6 (CYP2D6) small molecule antagonists: luciferase reporter qHTS assay (AID 1671196). The method in brief:
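Inhibition of CYP2D6 was gauged by loss of luminescence, since light produced tracks the luciferin generated from a proluciferin substrate. A 10 min room-temperature preincubation preceded 1 h NADPH-supported turnover.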

Experiment [19] in a line: Caspase-3/7 induction in HepG2 cells by small molecules, qHTS cell viability counter screen (AID 1346981). Also: series mostly up to about 92 µM; nearly all actives have a fitted effect of over 30% in size. The method in brief:
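Counter screen for cytotoxicity: HepG2 exposed 16 hr to compounds, then CellTiter-Fluor viability signal (fluorescence, 1 hr reagent incubation).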
% is scaled to controls: 0 for no effect and ±100 for the full control effect.

Cytochrome P450 2C9 (Homo sapiens), sequence (P11712 whole entry, looked up): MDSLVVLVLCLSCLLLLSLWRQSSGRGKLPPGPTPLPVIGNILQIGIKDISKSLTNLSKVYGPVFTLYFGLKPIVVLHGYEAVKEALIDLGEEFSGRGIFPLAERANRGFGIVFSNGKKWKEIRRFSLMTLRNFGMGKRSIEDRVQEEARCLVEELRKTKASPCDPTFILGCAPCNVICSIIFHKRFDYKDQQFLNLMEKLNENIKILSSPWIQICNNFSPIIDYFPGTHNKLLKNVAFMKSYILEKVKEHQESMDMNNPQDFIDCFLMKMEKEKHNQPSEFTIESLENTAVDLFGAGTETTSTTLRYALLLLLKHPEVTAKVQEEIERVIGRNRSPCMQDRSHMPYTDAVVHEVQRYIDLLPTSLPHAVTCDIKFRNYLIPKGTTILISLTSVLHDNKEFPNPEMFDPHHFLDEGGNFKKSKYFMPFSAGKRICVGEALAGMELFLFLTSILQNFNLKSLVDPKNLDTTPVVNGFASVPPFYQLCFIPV
Acetylcholinesterase (Homo sapiens), sequence (P22303 whole entry, looked up): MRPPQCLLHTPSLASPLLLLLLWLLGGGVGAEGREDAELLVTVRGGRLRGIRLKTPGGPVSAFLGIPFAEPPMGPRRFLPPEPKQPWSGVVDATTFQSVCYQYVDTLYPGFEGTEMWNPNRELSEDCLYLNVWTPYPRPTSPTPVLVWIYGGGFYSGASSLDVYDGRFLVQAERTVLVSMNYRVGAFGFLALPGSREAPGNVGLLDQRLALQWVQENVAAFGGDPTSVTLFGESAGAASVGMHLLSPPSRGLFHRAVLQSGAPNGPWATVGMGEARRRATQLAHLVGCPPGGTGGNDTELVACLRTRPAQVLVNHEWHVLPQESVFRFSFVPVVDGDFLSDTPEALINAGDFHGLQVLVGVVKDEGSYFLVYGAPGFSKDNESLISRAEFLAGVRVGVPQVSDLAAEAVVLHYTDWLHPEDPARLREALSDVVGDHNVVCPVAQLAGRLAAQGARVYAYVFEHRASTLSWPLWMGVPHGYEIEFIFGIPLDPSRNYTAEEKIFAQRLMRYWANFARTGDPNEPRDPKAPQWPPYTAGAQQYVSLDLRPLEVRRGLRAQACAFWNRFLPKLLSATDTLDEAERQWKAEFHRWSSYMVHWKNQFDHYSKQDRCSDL
Cytochrome P450 2D6 (Homo sapiens), sequence (P10635 whole entry, looked up): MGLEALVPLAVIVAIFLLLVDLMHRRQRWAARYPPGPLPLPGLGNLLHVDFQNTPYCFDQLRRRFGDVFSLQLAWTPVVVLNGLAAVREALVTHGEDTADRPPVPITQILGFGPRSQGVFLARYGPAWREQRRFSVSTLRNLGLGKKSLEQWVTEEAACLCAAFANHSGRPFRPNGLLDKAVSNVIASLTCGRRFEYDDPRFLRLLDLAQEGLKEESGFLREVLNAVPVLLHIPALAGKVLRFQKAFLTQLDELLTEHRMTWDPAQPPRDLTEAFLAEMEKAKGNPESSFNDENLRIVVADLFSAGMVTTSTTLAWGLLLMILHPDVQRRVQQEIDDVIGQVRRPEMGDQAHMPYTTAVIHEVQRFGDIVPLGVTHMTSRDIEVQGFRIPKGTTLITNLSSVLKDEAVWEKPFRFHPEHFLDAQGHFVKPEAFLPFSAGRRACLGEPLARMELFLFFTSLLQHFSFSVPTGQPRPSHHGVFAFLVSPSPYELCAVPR
Cytochrome P450 1A2 (Homo sapiens), sequence (P05177 whole entry, looked up): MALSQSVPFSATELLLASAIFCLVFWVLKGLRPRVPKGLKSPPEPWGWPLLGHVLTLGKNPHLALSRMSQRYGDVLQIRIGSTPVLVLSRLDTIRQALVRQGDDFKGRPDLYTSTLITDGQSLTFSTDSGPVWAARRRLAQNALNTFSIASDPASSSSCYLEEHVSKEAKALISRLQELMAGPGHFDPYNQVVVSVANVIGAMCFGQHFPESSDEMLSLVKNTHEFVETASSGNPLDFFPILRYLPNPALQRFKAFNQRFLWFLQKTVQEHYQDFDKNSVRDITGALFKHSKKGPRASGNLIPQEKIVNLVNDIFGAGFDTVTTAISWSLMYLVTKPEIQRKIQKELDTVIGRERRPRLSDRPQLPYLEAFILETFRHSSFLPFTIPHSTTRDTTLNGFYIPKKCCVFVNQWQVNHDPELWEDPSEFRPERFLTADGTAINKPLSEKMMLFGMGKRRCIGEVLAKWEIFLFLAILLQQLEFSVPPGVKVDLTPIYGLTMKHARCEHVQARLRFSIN
Voltage-gated inwardly rectifying potassium channel KCNH2 (Homo sapiens), sequence (Q12809 whole entry, looked up): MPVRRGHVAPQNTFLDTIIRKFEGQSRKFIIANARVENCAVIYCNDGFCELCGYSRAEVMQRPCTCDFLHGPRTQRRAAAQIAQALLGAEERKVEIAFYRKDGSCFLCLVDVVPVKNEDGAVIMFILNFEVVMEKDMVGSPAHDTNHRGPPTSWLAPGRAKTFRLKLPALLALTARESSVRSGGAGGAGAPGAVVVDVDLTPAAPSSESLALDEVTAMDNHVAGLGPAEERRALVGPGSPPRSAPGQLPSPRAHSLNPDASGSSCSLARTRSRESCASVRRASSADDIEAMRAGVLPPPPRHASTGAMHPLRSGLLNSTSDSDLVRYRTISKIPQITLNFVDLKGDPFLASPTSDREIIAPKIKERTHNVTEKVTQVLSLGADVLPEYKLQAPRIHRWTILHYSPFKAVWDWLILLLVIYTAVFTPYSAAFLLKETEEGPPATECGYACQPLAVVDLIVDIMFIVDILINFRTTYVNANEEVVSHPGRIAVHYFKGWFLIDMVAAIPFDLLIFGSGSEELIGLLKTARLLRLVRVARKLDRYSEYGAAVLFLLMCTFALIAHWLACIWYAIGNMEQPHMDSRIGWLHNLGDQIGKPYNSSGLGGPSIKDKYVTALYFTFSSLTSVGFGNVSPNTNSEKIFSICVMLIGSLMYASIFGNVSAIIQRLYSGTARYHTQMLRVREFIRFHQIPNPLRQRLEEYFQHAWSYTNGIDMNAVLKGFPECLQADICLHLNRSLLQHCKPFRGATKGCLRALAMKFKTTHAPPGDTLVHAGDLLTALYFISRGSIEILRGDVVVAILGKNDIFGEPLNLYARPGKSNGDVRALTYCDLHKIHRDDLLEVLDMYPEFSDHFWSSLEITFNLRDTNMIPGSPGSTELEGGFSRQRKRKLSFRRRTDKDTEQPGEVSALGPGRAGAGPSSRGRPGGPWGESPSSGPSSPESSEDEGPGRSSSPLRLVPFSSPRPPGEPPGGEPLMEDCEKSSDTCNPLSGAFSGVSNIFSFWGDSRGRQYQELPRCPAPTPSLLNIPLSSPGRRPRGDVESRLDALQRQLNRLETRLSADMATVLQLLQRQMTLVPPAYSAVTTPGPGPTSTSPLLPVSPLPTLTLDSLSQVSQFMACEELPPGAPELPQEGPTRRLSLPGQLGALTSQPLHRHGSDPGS
Cytochrome P450 3A4 (Homo sapiens), sequence (P08684 whole entry, looked up): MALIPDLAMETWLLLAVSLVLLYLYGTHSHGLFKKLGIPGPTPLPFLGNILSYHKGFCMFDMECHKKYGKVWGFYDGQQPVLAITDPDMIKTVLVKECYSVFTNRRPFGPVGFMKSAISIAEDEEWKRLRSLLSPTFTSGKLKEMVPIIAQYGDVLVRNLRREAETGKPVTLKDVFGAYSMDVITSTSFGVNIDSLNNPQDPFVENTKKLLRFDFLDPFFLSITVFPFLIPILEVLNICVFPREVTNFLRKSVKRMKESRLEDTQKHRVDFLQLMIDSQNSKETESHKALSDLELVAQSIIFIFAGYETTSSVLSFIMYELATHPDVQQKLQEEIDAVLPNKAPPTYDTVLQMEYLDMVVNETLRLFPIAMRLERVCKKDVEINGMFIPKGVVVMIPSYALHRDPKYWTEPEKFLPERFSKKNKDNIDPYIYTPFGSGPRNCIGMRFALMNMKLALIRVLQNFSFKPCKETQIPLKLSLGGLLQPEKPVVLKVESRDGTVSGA
Nuclear receptor subfamily 1 group I member 2 (Homo sapiens), sequence (O75469 whole entry, looked up): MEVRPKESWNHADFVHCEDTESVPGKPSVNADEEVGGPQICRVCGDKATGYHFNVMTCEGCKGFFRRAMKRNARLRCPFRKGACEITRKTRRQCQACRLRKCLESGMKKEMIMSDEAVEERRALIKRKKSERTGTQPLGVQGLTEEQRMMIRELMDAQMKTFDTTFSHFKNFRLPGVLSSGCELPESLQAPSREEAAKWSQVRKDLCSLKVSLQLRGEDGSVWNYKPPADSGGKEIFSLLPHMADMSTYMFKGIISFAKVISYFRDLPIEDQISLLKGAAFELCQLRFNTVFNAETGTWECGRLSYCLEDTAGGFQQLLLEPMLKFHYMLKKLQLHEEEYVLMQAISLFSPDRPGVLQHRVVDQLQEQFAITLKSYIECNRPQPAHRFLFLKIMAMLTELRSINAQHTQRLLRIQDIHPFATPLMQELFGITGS
Cytochrome P450 2C19 (Homo sapiens), sequence (P33261 whole entry, looked up): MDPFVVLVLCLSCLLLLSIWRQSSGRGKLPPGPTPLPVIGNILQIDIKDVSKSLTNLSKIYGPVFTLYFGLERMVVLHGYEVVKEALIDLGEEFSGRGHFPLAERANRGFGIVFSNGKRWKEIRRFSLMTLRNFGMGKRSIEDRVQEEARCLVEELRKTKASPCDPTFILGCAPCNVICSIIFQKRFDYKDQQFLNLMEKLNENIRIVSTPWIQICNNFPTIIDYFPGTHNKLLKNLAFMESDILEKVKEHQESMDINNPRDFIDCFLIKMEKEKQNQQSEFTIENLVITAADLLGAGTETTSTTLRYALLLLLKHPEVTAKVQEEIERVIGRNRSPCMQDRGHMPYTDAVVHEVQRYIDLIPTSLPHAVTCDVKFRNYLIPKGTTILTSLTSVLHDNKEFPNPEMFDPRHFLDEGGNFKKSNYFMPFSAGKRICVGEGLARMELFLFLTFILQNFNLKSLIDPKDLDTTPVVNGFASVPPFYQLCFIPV

On to `O=C(O)c1cc(Cl)ccc1Cl`, for which the Potency entry in experiment [1], in [2], in [3], in experiment [4], in [5] and in experiment [6] was “inactive” each time. Further, the Potency result in experiment [7], in [8], in [11] and in experiment [12] was “inactive” in each case. Also, the Potency in experiment [9] is 79.3 µM (active); in experiment [10] it was 39.7 µM (active).
Turning to `C[C@H](N)[C@H](O)c1ccc(O)c(O)c1`, the Potency result in experiment [1], in experiment [2], in experiment [3], in experiment [4], in experiment [5] and in experiment [15] was “inactive” each time. Besides, the Potency result in experiment [6], in experiment [7], in experiment [8], in experiment [9], in experiment [17] and in [10] was “inactive” each time. Further, the Potency result in experiment [11] and in [12] was “inactive” in each case. Further, the max activation in experiment [13] is -1.11%. Also, the outcome in experiment [14] was inactive. Moreover, in experiment [16], the Potency is 0.776 µM (active).
`CCCCCCCCP(=O)(O)O`: the Potency result in experiment [1], in experiment [2], in [3], in [4], in experiment [5] and in experiment [7] was “inactive” throughout. Further, the Potency result in [16], in [8], in experiment [9], in experiment [17], in [11] and in experiment [12] was “inactive” throughout.
With `CCCCCCCCCCCCN(C)C`, the Potency entry in experiment [1], in experiment [2], in experiment [3], in experiment [4], in [5] and in [6] was “inactive” throughout. Moreover, the Potency entry in [7], in experiment [16], in [8], in experiment [18], in [17] and in experiment [11] was “inactive” in each case. Besides, the Potency result in experiment [12] was “inactive”. Also, the Potency in experiment [10] is 35.6 µM (active).
`C#CC(O)(C=CCl)CC` (stereo unspecified): the Potency entry in experiment [1], in experiment [2], in experiment [4], in experiment [19], in experiment [5] and in experiment [7] was “inactive” throughout. The Potency result in experiment [16], in [8], in experiment [18], in experiment [9], in [17] and in experiment [10] was “inactive” throughout. Moreover, the Potency entry in experiment [11] and in [12] was “inactive” in each case.
Regarding `CCOP(=O)(O)C(N)=O`, the Potency entry in experiment [1], in [2], in experiment [4], in experiment [5], in experiment [6] and in [7] was “inactive” in each case. The Potency entry in [16], in experiment [8], in experiment [9], in experiment [17], in experiment [10] and in [11] was “inactive” throughout. Also, the Potency entry in [12] was “inactive”.
With `N#CC(C#N)=Cc1ccc(O)c(O)c1`, the Potency entry in experiment [1], in experiment [2], in [4], in experiment [19], in [5] and in experiment [6] was “inactive” in each case. In addition, the Potency result in [7], in experiment [16], in experiment [8], in experiment [18], in experiment [9] and in experiment [11] was “inactive” throughout. Moreover, the Potency result in experiment [12] is “inactive”. Further, the Potency in experiment [17] is 17.4 µM (active).
